High-throughput results (PubChem BioAssay)
RORgamma inh: ROR gamma (mouse) transcription inhibition. Potency, µM (series often up to 53.6 µM), actives largely listed as inhibitors. actives 5.4% (n = 310,000). Drosophila S2 Gal4-RORgamma UAS-luciferase reporter, 20 h. AID 2551. P51450; further: nearly all actives have a fitted effect of over 60% in size
Target sequence (P51450 whole entry, looked up, the tested form may be a part): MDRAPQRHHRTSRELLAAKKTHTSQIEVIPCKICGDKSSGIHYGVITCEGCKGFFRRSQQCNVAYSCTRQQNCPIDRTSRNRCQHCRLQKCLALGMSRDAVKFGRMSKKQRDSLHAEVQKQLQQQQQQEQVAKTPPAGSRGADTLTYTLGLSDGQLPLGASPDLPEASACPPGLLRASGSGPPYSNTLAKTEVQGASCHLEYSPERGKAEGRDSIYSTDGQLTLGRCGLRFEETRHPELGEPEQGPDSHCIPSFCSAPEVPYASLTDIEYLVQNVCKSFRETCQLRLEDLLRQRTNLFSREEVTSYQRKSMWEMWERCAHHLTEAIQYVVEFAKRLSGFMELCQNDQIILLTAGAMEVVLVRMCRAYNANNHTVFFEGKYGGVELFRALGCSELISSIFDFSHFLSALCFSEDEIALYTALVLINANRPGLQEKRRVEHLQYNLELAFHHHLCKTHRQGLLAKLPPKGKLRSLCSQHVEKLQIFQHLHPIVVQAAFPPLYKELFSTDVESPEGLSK
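A Gal4/UAS one-hybrid system in insect cells: metallothionein-promoter Gal4–ROR gamma fusion plus Photinus luciferase reporter. Copper sulfate 700 uM final, 20 hr ambient incubation, luminescent detection after 10 min with reagent.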
Giardia killer: Giardia lamblia killing. Giardia lamblia trophozoite viability. activity change, % at 7.66 µM, hits read low. actives 0.15% (n = 340,000); in the data active means activity change below about -80%; inconclusive means between about -30% and that limit;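 further: parasites exposed to compound for two days anaerobically before the ATP read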
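Trophozoite viability was measured as ATP-dependent luminescence, read 15-30 min after reagent addition. Before that, parasites at 100 cells/well were exposed to compounds for 48 h, anaerobically, at 37 deg C.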
ERG Ets-DNA blk: blocks human ERG Ets domain binding to DNA; fluorescence polarization, His-ERG Ets domain / labelled DNA; P11308; actives 0.028% (n = 370,000); Potency, µM (highest dose often 76.9 µM), actives largely listed as inhibitors; active means well fitted inhibition curve with a large enough effect in the polarisation, with a control signal flat; inconclusive means small, poorly fitted or top-dose-only effect, or effect the other way, or a change in a side signal; inactive means no such curve, though single readings can be large or run the other way; the % refers to the polarisation;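 further: polarization taken with two DNA probes labelled with fluorescein and Texas red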
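His-tagged ERG Ets domain (1 uM in the protein solution; 300mM KCl, 50mM Tris-HCl, 1mM EDTA, 1mM DTT, pH 7.5) received compound, then a probe mix of 5 nM fluorescein-DNA and 100nM Texas-615-DNA. Fluorescence polarization was read for both dyes.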
VP16 counter: Gal4-VP16 reporter inhibition counter-screen; actives 3.5% (n = 310,000); Drosophila S2 Gal4-VP16 UAS-luciferase, luminescence, 20 h; Potency, µM (titrated, usually from 53.6 µM), hits mostly inhibitors;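 further: Gal4-VP16 expression switched on by copper sulfate through the metallothionein promoter; nearly all actives have a fitted effect of over 50% in size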
Integrin act MD: activates integrin-mediated alleviation for muscular dystrophy | alpha7betagal myoblasts, beta-gal FDG fluorescence, 48 h | Potency, µM (titrated, usually from 38.3 µM), actives largely listed as activators | actives 0.064% (n = 350,000) | AID 624291; further: nearly all actives have a fitted effect of over 60% in size
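Alpha7betagal+/- myoblasts (passage 13) were plated 16-24 hr, then exposed to compounds (1:260 dilution of DMSO stock) for 48 hours at 37C. After MPER lysis, β-galactosidase reporter activity was read as FDG fluorescence (ex 480/em 540) after 30 minutes.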
Numbers stand for hits; – = inactive; ? = inconclusive; · = no result given; [ ] = remark or other dose. Only a selection was taken, and hits are over-represented in it overall. Unless noted, the call rests on the fitted dose curve; in most records, active means well fitted curve in the direction sought with a large enough effect; inconclusive means small, poorly fitted or top-dose-only effect, or another doubt; inactive means no such curve, though single readings can be large; an effect the other way counts as inactive or inconclusive.

SMILES | RORgamma inh | Giardia killer | ERG Ets-DNA blk | VP16 counter | Integrin act MD
N#Cc1ccc(Oc2cccc3cccnc23)c([N+](=O)[O-])c1 | – | – | – | – | –
COc1ccc(C/C(C)=N/NC(=O)c2ccc(C)cc2C)cc1 | – | – | – | – | –
CCn1c(C(=O)N2CCC(C(=O)NCCCSC3CCCCC3)CC2)cc2sccc21 | – | – | – | 14.1µM | –
Cc1ccc(NC(=O)c2cc(C)n(-c3ccccc3)c2C)cc1 | 4.5µM | ? | – | 6.3µM | –
CSCC[C@H](NC(=O)[C@H](CO)NC(=O)[C@H](Cc1ccc(O)cc1)NC(=O)[C@@H](N)CO)C(=O)N[C@@H](CCC(=O)O)C(=O)N[C@@H](Cc1cnc[nH]1)C(=O)N[C@@H](Cc1ccccc1)C(=O)N[C@@H](CCCNC(=N)N)C(=O)N[C@@H](Cc1c[nH]c2ccccc12)C(=O)NCC(=O)N[C@@H](CCCCN)C(=O)N1CCC[C@H]1C(=O)N[C@H](C(=O)NCC(=O)N[C@@H](CCCCN)C(=O)N[C@@H](CCCCN)C(=O)N[C@@H](CCCNC(=N)N)C(=O)N[C@@H](CCCNC(=N)N)C(=O)N1CCC[C@H]1C(=O)N[C@H](C(=O)N[C@@H](CCCCN)C(=O)N[C@H](C(=O)N[C@@H](Cc1ccc(O)cc1)C(=O)N1CCC[C@H]1C(=O)O)C(C)C)C(C)C)C(C)C | – | · | · | – | ·
CCOC(=O)c1c(NC(=S)Nc2ccc(OC)cc2)sc2c1CCC2 | ? | – | – | – | –
CC(C)CCN(Cc1ccco1)C(=O)Cn1ncc2c([nH]c3ccccc32)c1=O | · | · | – | · | ·
COc1ccc(Nc2oc(COc3ccc(Cl)cc3)nc2C#N)cc1 | 16µM | – | – | ? | –
CCc1nc(SCC(=O)Nc2nnc(CC)s2)c2c(=O)n(C)c(=O)n(C)c2n1 | – | – | – | ? | –
O=S1(=O)CCOC[C@H](c2ccccc2)N1Cc1ccccc1 | – | – | – | – | –
Cc1ccc(C2=NN(C(=O)c3ccco3)C(O)(C(F)(F)F)C2)cc1 (centres undefined) | ? | – | – | ? | –
COc1ccc(NC(=O)c2c(NCc3cccc(OC)c3)sc3c2CCC3)cc1 | · | · | – | · | ·
Cc1cc(C(=O)CN2CCC(C)CC2)c(C)n1-c1ccc(F)cc1 | 10µM | – | – | ? | –
N#C/C(=C(/O)COC(=O)CSc1ccc(Cl)cc1)c1nc2ccccc2[nH]1 | 10µM | – | – | 11µM | –
N#Cc1c(N2CCCC(O)C2)nc(N)c2c(N)nc3c(c12)CC(=O)N3C12CC3CC(CC(C3)C1)C2 (centres undefined) | 4µM | – | – | ? | –
COc1ccc(C2NN=C(c3c[nH]c4ccccc34)C2O)cc1 (centres undefined) | – | – | – | – | –
COc1cc(NC(=O)COc2cc(O)c3c(c2)OC(C)(C)CC3=O)cc(OC)c1OC | ? | – | – | 2.5µM | –
Cc1ccc2nc(NC(=O)CCCc3nc4ccccc4s3)sc2c1 | – | – | – | – | –
CC1=C(C)/C(=N\OS(=O)(=O)c2ccc(C)cc2)C=CC1=O | 5µM | – | – | 2µM | –
COc1cc(OC)cc(C(=O)N[C@H](C(=O)OCC(=O)Nc2ccc3c(c2)OCO3)C(C)C)c1 | · | – | – | · | –
COc1ccc(C/C(C)=N/NC(=S)Nc2ccc(Cl)cc2)cc1 | 11µM | – | – | ? | –
COc1cc(NC(=S)NCc2ccco2)cc(OC)c1 | 5.6µM | – | – | –[0.365 µM] | –
Cc1ccc2nc(/C(C#N)=C\c3ccc([N+](=O)[O-])o3)[nH]c2c1 | 5.62µM | – | – | 3.16µM | –
O=C(NNc1ncc(C(F)(F)F)cc1Cl)c1c(Cl)cccc1Cl | 0.89µM | – | – | 2.8µM | –
O=C(Nc1nc(-c2cccs2)cs1)c1ccco1 | ? | – | – | ? | ?
SMILES | RORgamma inh | Giardia killer | ERG Ets-DNA blk | VP16 counter | Integrin act MD
O=C(Oc1cccc2cccnc12)c1cccc([N+](=O)[O-])c1 | 3.5µM | – | – | 3.2µM | ?
CCC(=O)N1CCc2cc(Br)cc(S(=O)(=O)N3CCN(c4ccccc4OC)CC3)c21 | · | · | – | · | ·
O=C(COc1ccccc1)NC(NC(=S)Nc1ccccc1O)C(Cl)(Cl)Cl (centres undefined) | – | – | – | – | –
CCOC(=O)c1[nH]c(C)c(CCC(=O)Nc2ccc(C)cc2Cl)c1C | · | · | – | · | ·
CC(C)c1onc(-c2c(Cl)cccc2Cl)c1COc1ccc(/C=C/c2cccc(C(=O)O)c2)c(Cl)c1 | – | · | · | 5.6µM | ·
COC(=O)N=Nc1c(O)[nH]c2ccc(Br)cc12 | – | – | – | – | –
COc1cccc(CNc2cnc3ccccc3c2)c1O | ? | – | · | 10µM | –
CCc1nc(N2CCN(C(=S)NCCCOC)CC2)c2c3c(sc2n1)CCCC3 | 14µM | – | – | ? | –
COc1ccc2c(c1)C(c1ccccc1C)CC(=O)O2 (centres undefined) | – | · | · | – | ·
COc1ccc(-c2ccccc2C2C3C=CCCC3(C)C(=O)N2Cc2ccccc2)cc1 (centres undefined) | ? | – | · | – | ·
C=CCn1c(-c2ccc(=O)n(Cc3ccccc3)c2)n[nH]c1=S | – | · | · | – | ·
CN(C(=O)CSc1ncnc2scc(-c3ccccc3)c12)C1CCS(=O)(=O)C1 (centres undefined) | ? | – | – | – | –
COC(=O)c1cc(S(=O)(=O)n2nc(C)c(Br)c2C)c(Cl)cc1Cl | – | – | – | – | –
Cc1ccc(Cn2cnc3ccccc32)cc1C | 10µM | – | – | ? | –
CC(C)Cc1cc(CN2CCC(CO)(Cc3cccc(C(F)(F)F)c3)CC2)[nH]n1 | 4.5µM | – | – | ? | –
COc1nn(C(C)C(=O)N2N=C(C(F)F)CC2(O)C(F)F)cc1[N+](=O)[O-] (centres undefined) | – | -82 | – | – | –[7.66 µM]
COc1ccc(Cc2nnc(NS(=O)(=O)c3ccc([N+](=O)[O-])cc3)s2)cc1 | – | – | – | – | –
CN(Cc1cn(C)c2ccccc12)C(=S)Nc1cc(F)cc(F)c1 | – | – | · | – | –
COC(=O)[C@@]1(Cc2ccc(OC)cc2)[C@H]2c3cc(C(=O)N4CCCC4)n(CCn4cc([N+](=O)[O-])nc4C)c3C[C@H]2CN1C(=O)c1ccccc1 | – | -82.9 | – | – | –
Cc1ccc(-n2c(-c3cnccn3)n[nH]c2=S)cc1 | ? | – | – | – | –
COC(=O)[C@H](Cc1ccccc1)NC(=O)O[C@H]1C(=O)c2cc(OC)ccc2O[C@@H]1c1ccc(OC)c(Br)c1 | – | · | · | – | ·
C[C@H](NC(=O)c1nc[nH]c1C(=O)NCC(=O)OCc1ccccc1)c1ccccc1 | 14µM | – | – | ? | –
S=C(NCc1ccco1)Nc1cccc(Cl)c1 | 1.8µM | – | – | 7.1µM | –[7.66 µM]
Cc1cc(NCCN2CCOCC2)n2ncc(-c3ccccc3)c2n1 | 3.5µM | ? | – | 10µM | –
Cc1cc2n(n1)SC(Nc1ccc(F)c(Cl)c1)N2 (centres undefined) | 0.63µM | – | – | 1.1µM | –
SMILES | RORgamma inh | Giardia killer | ERG Ets-DNA blk | VP16 counter | Integrin act MD
CCOC(=O)/C(=N\Nc1ccc(Br)cc1)N1CC(C)OC(C)C1 (centres undefined) | – | – | – | – | –
Cc1cccc(C(O)(C(=O)NNc2ccc3ccccc3n2)c2cccc(C)c2)c1 | 10µM | – | – | 13µM | –
Cc1ccc(NC(=S)N(CCN(C)C)C(C)c2cccnc2)cc1 (centres undefined) | – | – | – | –[10 µM] | –
C=C1C(=O)C=C2CN(C(=O)c3ccccc3)[C@@](Cc3ccc(OC)cc3)(C(=O)OC)[C@@H]12 | 3.98µM | · | · | 0.708µM | ·
Cc1cc(NC(=S)N(CCCN2CCOCC2)Cc2ccco2)ccc1Cl | ? | – | – | ? | –
O=C(CN1C(=O)c2ccccc2S1(=O)=O)c1ccccc1Cl | 8.91µM | · | · | ? | ·
Cc1ccc(-c2cc(-c3ccc(F)cc3)n[nH]2)c(O)c1 | 5.6µM | – | – | 7.1µM | –
O=C(N/N=C/c1c[nH]c2ccccc12)c1sc2ccccc2c1Cl | ? | – | – | ? | –
CC1CC(C)(C)NC(=S)N1CC(=O)N(C)Cc1ccccc1 (centres undefined) | 18µM | – | – | – | ?
O=C(NNc1nc2c(F)cccc2s1)C1=COCCO1 | 11µM | – | – | – | –
Cc1ncc([N+](=O)[O-])n1CCOC(=O)c1cc(Cl)cc(Cl)c1N | – | -86 | – | – | ?
Cc1cc(C(=O)Nc2cc(C(C)(C)C)on2)c(C)o1 | 10µM | – | – | – | –
COCCn1c(SCC(=O)N2CCCCC2)nc2c(c1=O)SC(C)C2 (centres undefined) | – | – | – | – | –
N=c1c2c(ncn1CCCO)Oc1c(ccc3ccccc13)C2c1ccccc1 (centres undefined) | 18µM | – | – | ? | –
O=[N+]([O-])c1ccc(Nc2c3ccccc3nc3ccccc23)cc1 | 22µM | – | – | – | –
N#Cc1c(-c2ccccc2)cc(-c2ccccc2)nc1SCC(O)CS(=O)(=O)Cc1ccccc1 (centres undefined) | · | · | – | · | ·
